# Screening data (PubChem BioAssay)
# Cycloheximide cs: counter-screen for Shiga toxin inhibitors: cycloheximide protein synthesis inhibition. max response, %. cell reporter, cycloheximide protein synthesis inhibition counterscreen. 300,000 compounds, 12% hits; in the data active means max response mostly above about 13%, no sharp cut-off; inactive means mostly below about 14%; further: read at 38.3 µM for the half of the compounds with a filed dose; 0% is about no effect
# Sm TGR inh: inhibitors of Schistosoma mansoni thioredoxin glutathione reductase. 360,000 compounds, 3% hits. Potency, µM (doses to about 114 µM), for inactives: at the top dose activity change, negative = inhibition, most hits filed as inhibitors. purified TGR, DTNB reduction, TNB absorbance 405 nm. AID 485364. Q962Y6; active means well fitted inhibition curve with a large enough effect; inconclusive means small, poorly fitted or top-dose-only effect; inactive means no such curve, though single readings can be large or run the other way; further: potency means the concentration at half of the fitted maximal effect; on the % scale 0 is the no-effect control and ±100 the full control effect; nearly all actives have a fitted effect of over 60% in size
#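 First, TGR (20 nM dispensed) and NADPH were mixed with compound. Second, a 15 min room-temperature incubation followed. Third, further NADPH and then DTNB were added to start the reaction. Finally, TNB absorbance was monitored kinetically.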
# FMDV antiviral: foot and mouth disease virus antiviral activity; 410,000 compounds, 1.2% hits; FMDV antiviral cell-based qHTS; Potency, µM (titrated, usually from 57.9 µM), for the others: at the top dose activity change, negative = inhibition, hits mostly inhibitors; calls by dose curve; tested in HEK293T cells; further: read-out not given here; potency means the concentration at half of the fitted maximal effect; on the % scale 0 is the no-effect control and ±100 the full control effect; nearly all actives have a fitted effect of over 45% in size
# Shiga inhibitor: blocks Shiga toxin action in Vero cells; 290,000 compounds, 9.2% hits; inhibition, % at 38.7 µM; Vero cells, Shiga toxin protein synthesis inhibition reporter; in the data active means inhibition mostly above about 28%, no sharp cut-off; inactive means mostly below about 43%; further: 0% is about no effect
# * marks the source's active call; other numbers are inactive results; ? = inconclusive; . = no result shown; + = active, no number; [ ] = remark or other dose. Shown are actives, neighbours in structure and some others; about 12% of the full set was active somewhere.
SMILES,Cycloheximide cs,Sm TGR inh,FMDV antiviral,Shiga inhibitor
COc1ccc(NC(=O)Cn2cc(S(=O)(=O)N3CCN(c4ccccc4F)CC3)c3ccccc3c2=O)cc1Cl,17.0,5.1%,1.3%,18.9
Cc1cc(C)cc(-n2ccnc(NCc3ccc(F)cc3)c2=O)c1,.,1.5%,-16.7%,.
CCc1ccc(C(=O)COC(=O)c2nn(C)c(=O)c3ccccc23)cc1,7.9,5.7%,-29.4%,4.4
CC1CCN(c2ncnc3c2cnn3-c2ccc(F)cc2)CC1,.,3.3%,7.6%,.
Cc1cccc(N2CCN(c3ncnc4c3nc3n4CCCCC3)CC2)c1C,.,3.4%,-13.7%,.
N#Cc1ccc(-c2ccc(OCC(O)Cn3nnc4ccccc43)cc2)cc1 (stereo not given),2.0,4.8%,28.2µM*,-2.5
COc1ccc(C(=O)Nc2ccc(OCC(=O)N3CCOCC3)cc2)c(OC)c1OC,20.8*,5.0%,0.0%,16.0
CCc1ccc2c(c1)/C(=C/C(=O)c1cccs1)C(=O)N2,-8.0,-3.3%,20µM*,-32.6
COc1ccc(C2/C=C\CN(C(=O)C3CCCC3)C(C)C(=O)N2Cc2ccc(F)cc2)cc1 (stereo not given),4.3,.,.,-1.7
CC(=O)c1ccc(N2CCN(C(=O)c3cc4cc5cc(C)ccc5nc4s3)CC2)cc1,.,-2.0%,-0.5%,.
Cc1ccc(O)c(-c2cc3ccccc3[nH]2)c1,28.0*,4.6%,24.3%,33.3*
CCOc1ccc(OCc2ccc(C(=O)N(CC)CC)cc2)cc1,32.5*,-8.3%,-11.8%,121.9*
COC(=O)c1c(Oc2ccc(C(C)=O)cc2)nnc(-c2ccccc2)c1-c1ccccc1,.,13.3%,?,.
Cc1cc(SCC(=O)c2ccccc2)nc(=O)[nH]1,63.3*,-18.8%,8.1%,85.2*
CCOc1ccc2nc(NC(=O)CSc3ccccc3)sc2c1,18.4*,-13.2%,32.3%,69.0
CC(CC(=O)Nc1ccc(F)cc1)S(=O)(=O)c1cc2c3c(c1)CCN3C(=O)CC2 (stereo not given),.,9.0%,-4.6%,.
Cc1ccc(OCC(=O)Nc2ccc3nn(-c4ccc(Cl)cc4)nc3c2)cc1,.,-1.8%,-19.8%,.
COc1cc(Cl)c(C)cc1NC(=O)c1cc(CN2CCOCC2)on1,.,-12.9%,-12.4%,.
O=C(Cn1cnc2ccccc2c1=O)N1CCc2ccccc2C1,16.7*,3.9%,8.8%,-3.1
CCNC(=S)Nc1cc(OCC)c(NC(=O)c2ccco2)cc1OCC,-1.5,2.1%,6.0%,5.4
Fc1cccc(-c2cc3nc4c(c(N5CCC6(CC5)OCCO6)n3n2)CCCC4)c1,28.3*,9.4%,.,107.8*
CCOCCCNc1ccc(-c2ccccc2)nn1,26.6*,-27.6%,47.1%,109.0*
O=[N+]([O-])c1ccc(-c2ccc(/C=N/O)o2)cc1,33.3*,-14.7%,-5.5%,108.8*
COc1cccc2c(=O)c(C(=O)NCc3cccs3)c[nH]c12,53.0*,6.6%,3.5%,76.5*
NS(=O)(=O)c1ccc(NC(=O)Nc2cccc(Cl)c2)cc1,19.3*,-10.5%,4.6%,25.2
SMILES,Cycloheximide cs,Sm TGR inh,FMDV antiviral,Shiga inhibitor
COc1cc(C(=S)N2CCOCC2)ccc1OC(=O)/C=C/c1ccco1,20.5*,?,-15.2%,22.9
Cc1cc(C(=O)NC2CCCCC2)on1,6.6,-2.4%,-3.8%,7.0
O=C(NCC1CC1)c1ccc2c3n(nc2c1)-c1ccc(Cl)cc1CO3,.,.,4.7%,.
CCCCOc1ccc(CCN)cc1Cl,33.7*,-1.9%,30.8%,19.9
CC1CCCC(C)N1C(=O)c1cc(-c2ccco2)on1 (stereo not given),7.7,-34.0%,23.8%,47.5*
c1ccc(-c2csc(Nc3ccccn3)n2)cc1,59.9*,-7.3%,-21.4%,81.6*
CC1Cc2cc(/C(O)=C3/C(=O)C(=O)N(Cc4cccnc4)C3c3cccc(O)c3)ccc2O1 (stereo not given),34.3*,1.3%,-17.1%,66.1*
CCOC(=O)N1CCC(NC(=O)CCC(=O)N2CCOc3ccccc32)CC1,6.9,-19.2%,-12.5%,3.7
CCc1ccc(C(=O)COC(=O)c2n[nH]c3ccccc23)cc1,47.5*,-3.7%,-9.0%,87.0*
CCN(c1cccc(C)c1)c1ncnc2nc[nH]c12,-0.7,-9.4%,-22.0%,-4.4
CC(=O)NC(=S)Nc1sc2c(c1C#N)CCCCC2,29.6*,-4.4%,0.0%,84.0*
COc1ccc(Nc2nc(-c3ccc4c(c3)NC(=O)CO4)cs2)cc1,26.7*,-3.3%,?,127.9*
Cc1nc2c(C(=O)N(C)Cc3ccccc3)c[nH]n2c(=O)c1Cc1ccc(Cl)cc1,.,-14.1%,?,.
NC(Cc1ccccc1)C(O)c1ccco1 (stereo not given),3.7,.,.,20.6
COCC(=O)N/N=C\c1ccccc1OC/C=C/c1ccccc1,-0.6,-0.2%,43.8%,-7.1
CC1Cc2cc(/C(O)=C3/C(=O)C(=O)N(CCCn4ccnc4)C3c3ccc(F)cc3)ccc2O1 (stereo not given),20.7*,9.1%,6.6%,63.3
Cc1ccc2[nH]c(=O)c(CN(Cc3ccco3)C(=O)c3cccs3)cc2c1,-0.8,-13.2%,.,-0.7
COC(=O)c1sccc1NC(=O)CSc1cccc(Cl)c1Cl,11.6*,9.2%,-4.0%,27.2
Cc1ccnc(NC(=O)Cc2c(F)cccc2Cl)c1,9.1,5.9%,35.6%,33.0
O=C(Nc1ccccc1)Oc1ccccc1,7.0,5.5%,0.0%,-2.0
CC(=O)Nc1cccc(NC(=S)Nc2cccc(Cl)c2Cl)c1,0.6,.,10.6%,-9.0
Brc1ccc(OCc2nc(-c3ccccn3)n[nH]2)cc1,28.8*,15.0%,-1.5%,34.1
N#CC1(c2ccc(NC(=O)c3ccccc3F)cc2)CCCC1,44.8*,-0.9%,-25.9%,62.3*
Cc1nc(C)n(CC(=O)NCC2Cc3cc(-c4ccsc4)cc(Cl)c3O2)n1 (stereo not given),.,.,-6.6%,.
CCC(C)(C)n1nnnc1C(c1ccc(OC)c(OC)c1)N1CCN(c2ccccc2)CC1 (stereo not given),-3.4,50.1µM*,-23.8%,-12.4
SMILES,Cycloheximide cs,Sm TGR inh,FMDV antiviral,Shiga inhibitor
Cc1ccc(C2/C(=C(/O)c3ccccc3)C(=O)C(=O)N2CCN2CCOCC2)o1 (stereo not given),19.6,44.7µM*,16.3%,15.1
CCOC(=O)c1ccc(NC(=O)CCS(=O)(=O)c2ccc(Br)s2)cc1,11.0,11.2µM*,-23.8%,-16.8
Cc1cccc(OCCCC(=O)Nc2ccc(Br)cc2)c1,0.8,-0.2%,-19.9%,4.7
CCOc1ccc(CNC(=O)C2CCCN(S(=O)(=O)c3ccc4c(c3)CCCC(=O)N4)C2)cc1 (stereo not given),.,11.2%,?,.
O=C(/C=C/Nc1ccccc1O)c1ccco1,37.9*,0.0%,6.9%,63.1*
CCCCCC(=O)NNC1CC(=O)N(c2cccc(OCC)c2)C1=O (stereo not given),-1.1,31.6µM*,-12.2%,-1.5
COc1ccc(/C=C/C(=O)c2c(C)nc3ccccn23)cc1,47.7*,-21.6%,34.7%,107.2*
Cc1ccsc1C(=O)N(Cc1cc2ccc(F)cc2nc1N1CCC(O)CC1)CC1CCCO1 (stereo not given),.,.,0.2%,.
O=C1N=c2ccccc2=C1c1[nH]c(=S)[nH]c1O,-2.0,-14.7%,-8.7%,-4.8
Cc1cc(OCC(=O)NC(C)(C)C)ccc1Cl,50.7*,-7.7%,19.0%,21.8*
CCc1nn2c(=O)cc(COC(=O)c3ccccc3NC(=O)c3cccs3)nc2s1,.,4.7%,-22.1%,.
